Results published in PubChem BioAssay AID1671190 (National Center for Advancing Translational Sciences (NCATS), 2021).
Screen size: about 580,000 compounds; about 6,100 (1.1%) were called active. Not shown: some 15% with an inconclusive outcome. This is one part of a sample in which actives are shown more often than they occur. The call rests on the fitted dose curve; in most records, active means well fitted inhibition curve with a large enough effect; inconclusive means small, poorly fitted or top-dose-only effect, or another doubt; inactive means no such curve, though single readings can be large or run the other way.

Molecular target: Polyunsaturated fatty acid lipoxygenase ALOX12 (Homo sapiens) (UniProt P18054)
Assay: Primary qHTS assay for inhibitors of human arachidonate 12S-lipoxygenase (ALOX12): Round 2
Conditions: purified 12hLO, xylenol orange hydroperoxide absorbance; series mostly up to 108 µM; activity change, negative = inhibition: at the top concentration
Procedure, shortened: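 Purified human 12hLO at 150 nM in 25 mM Hepes, 0.01% Triton X-100, pH 7.0, preincubated 15 min at room temperature with compound. Reaction started with 40 uM arachidonic acid, 30 min at room temperature. Hydroperoxide measured by Fe-xylenol orange, 573/405 nm absorbance ratio.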
On the % scale 0 is the no-effect control and ±100 the full control effect; potency means the concentration at half of the fitted maximal effect.

Polyunsaturated fatty acid lipoxygenase ALOX12 (Homo sapiens), sequence (P18054 whole entry, looked up): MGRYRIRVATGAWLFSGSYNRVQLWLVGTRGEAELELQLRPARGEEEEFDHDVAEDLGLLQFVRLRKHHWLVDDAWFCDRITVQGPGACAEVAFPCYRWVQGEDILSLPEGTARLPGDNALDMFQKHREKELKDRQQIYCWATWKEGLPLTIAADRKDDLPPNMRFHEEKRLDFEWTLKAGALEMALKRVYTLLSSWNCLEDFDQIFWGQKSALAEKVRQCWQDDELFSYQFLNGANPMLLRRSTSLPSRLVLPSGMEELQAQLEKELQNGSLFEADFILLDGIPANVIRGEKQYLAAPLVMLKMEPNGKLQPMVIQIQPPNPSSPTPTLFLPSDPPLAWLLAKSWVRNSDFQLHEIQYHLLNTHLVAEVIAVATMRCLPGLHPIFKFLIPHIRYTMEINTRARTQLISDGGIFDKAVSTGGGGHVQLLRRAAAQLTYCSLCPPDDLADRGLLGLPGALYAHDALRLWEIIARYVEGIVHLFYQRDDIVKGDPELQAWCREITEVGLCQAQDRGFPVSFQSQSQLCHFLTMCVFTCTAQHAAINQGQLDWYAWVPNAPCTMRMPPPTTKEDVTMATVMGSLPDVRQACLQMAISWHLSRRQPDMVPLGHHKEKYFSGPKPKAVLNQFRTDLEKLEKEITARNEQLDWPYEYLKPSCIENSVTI

Row | Compound | activity change, negative = inhibition | Potency
1 | Cc1c(CCC(=O)NCc2ccc3c(c2)OCO3)c(=O)oc2cc(O)ccc12 | 21.8% (inactive) | –
2 | O=C(C(c1ccccc1)c1ccccc1)N(Cc1ccco1)C1CC1 | -2.19% (inactive) | –
3 | CCN(c1ccc(-c2csc(-c3ccccc3)n2)cc1)S(C)(=O)=O | 0.942% (inactive) | –
4 | Cc1cccc(NC(NC(=O)C(C)C)(C(F)(F)F)C(F)(F)F)c1 | -27.2% (inactive) | –
5 | O=C(c1ccc2c(c1)OCO2)N1CCC2(C1)C(=O)Nc1ccccc12 (configuration not stated) | 5.73% [at 6.33 µM] (inactive) | –
6 | Cn1c(=O)c2c(nc(CN3CCc4ccccc4C3)n2CCCc2ccccc2)n(C)c1=O | 10.8% (inactive) | –
7 | Cc1ccccc1Nc1nc(C(=O)NCCCN2CCOCC2)cs1 | 0.395% (inactive) | –
8 | CCOc1ccccc1OCCN | -30.9% (inactive) | –
9 | COc1ccccc1-c1cc(NCc2cccs2)ncn1 | -0.248% (inactive) | –
10 | CCOc1cccc(/C=N/N2C(=O)CSC2=S)c1O | – | 31.6 µM (active)
11 | O=C(NCCc1ccco1)C1c2ccccc2C(=O)N(Cc2ccccc2)C12CCCC2 (configuration not stated) | -28.6% (inactive) | –
12 | COc1ccc2c(c1)CCc1c-2n[nH]c1C(=O)N1CCC(c2noc(COc3ccc(C)cc3)n2)CC1 | 28.6% (inactive) | –
13 | COC(=O)CC(NC(=O)c1ccc2c(c1)OCCO2)c1ccc(F)cc1 (configuration not stated) | -18.7% (inactive) | –
14 | CN(C)c1ccc(C=C2C(=O)OC3(CCCC3)OC2=O)cc1 | – | 44.7 µM (active)
15 | Cc1nc2ccccc2c(C)c1CC(=O)N1CCC(C)CC1 | -26% (inactive) | –
16 | COc1ccc(NC(=O)O[C@@H]2CO[C@H]3[C@@H]2OC[C@@H]3NC(=S)Nc2cccc3ccccc23)cc1 | -26.3% (inactive) | –
17 | COc1ccc(-c2noc([C@@H](C)NCc3ccc(F)cc3)c2C(=O)O)cc1 | -18.2% [at 176 µM] (inactive) | –
18 | O=C(Cc1csc(-c2ccccc2Cl)n1)Nc1nccs1 | – | inactive
19 | CCNc1nc(C(F)(F)F)c(C(=O)OCC)s1 | 40.4% (inactive) | –
20 | COC(=O)Nc1ncc(CN2CCCCC2)s1 | 18% (inactive) | –
21 | Cc1[nH]c2ccccc2c1/C=N/c1sc2c(c1C#N)CCC(C)C2 (configuration not stated) | – | 22.4 µM (active)
22 | C[N+]1(CCNC(=O)/C=N/O)CCCCC1 | – | 6.31 µM (active)
23 | CCOC(=O)CSc1nnc(CNC(=O)c2cccs2)n1-c1ccccc1 | 15.4% (inactive) | –

Row | Compound | activity change, negative = inhibition | Potency
24 | O=C(COc1ccc2ccccc2c1)Nc1nc2n(n1)C(c1ccc(Cl)cc1)CC(=O)N2 (configuration not stated) | -2.54% (inactive) | –
25 | Cn1ccnc1CNCC1(COc2ccc(C(F)(F)F)cn2)C[C@@H](O)[C@@H](O)C1 (some centres not stated) | 41% (inactive) | –
26 | O=C(CSc1ccncc1)N1CCCC(O)(CN2CCCC2)C1 (configuration not stated) | – | 25.1 µM (active)
27 | COCCCNC(=O)CCn1ccc2cc(S(=O)(=O)N3CCCCC3)ccc21 | -21.4% (inactive) | –
28 | Clc1cccc(CN2CCN(Cc3nnsc3Cl)CC2)c1 | 22.4% (inactive) | –
29 | CCC1(C)COC(c2ccc(OC)c(OC)c2)OC1 (configuration not stated) | -2.84% (inactive) | –
30 | COCCCNC(=O)CN(C)C(=O)c1cccc(C(F)(F)F)c1 | 5.64% (inactive) | –
31 | CC1CCCCN1C(C)CNC(=S)Nc1ccc(F)cc1F (configuration not stated) | -8.73% (inactive) | –
32 | Oc1ccc(O)c([S+]2CCCC(C3CCCCC3)C2)c1 (configuration not stated) | – | 17.8 µM (active)
33 | O=C(NCC1(COc2ccc(C(F)(F)F)cn2)C[C@@H](O)[C@@H](O)C1)c1ccc(F)cc1 (some centres not stated) | 131% (inactive) | –
34 | O=C(c1cccnc1)N(c1cc2sc(=O)oc2c2ccccc12)S(=O)(=O)c1ccccc1 | – | 15.8 µM (active)
35 | CCOCCCNCc1ccccc1Cl | -55.1% (inactive) | –
36 | CCn1nnc(NC(=O)c2cc3ccccc3cc2OC)n1 | -19.5% (inactive) | –
37 | COc1ccc(C(=O)NC(=S)NNC(=O)c2c(-c3ccccc3)noc2C)cc1 | – | 35.5 µM (active)
38 | CCOC(=O)/C=C/c1ccc(N)cc1 | 0.135% (inactive) | –
39 | CC(=O)Oc1ccc(N(C(C)=O)S(=O)(=O)c2ccc3ccccc3c2)cc1Br | 0% (inactive) | –
40 | CCN(Cc1nc2ccccc2c(=O)[nH]1)C(=O)Cc1csc(-c2ccc(C)cc2C)n1 | 3.87% (inactive) | –
41 | Cc1oc(-c2nc(C#N)c(N3CCCCCC3)o2)cc1S(=O)(=O)N1CCCCC1 | -3.56% (inactive) | –
42 | Cc1cc(=O)oc2c(C)c(OC(C)C(=O)NCc3ccc(S(N)(=O)=O)cc3)ccc12 (configuration not stated) | -43.1% (inactive) | –
43 | Cc1ccc(C(N)=O)c(OCc2coc(-c3ccccc3)n2)c1 | -0.951% (inactive) | –
44 | N#Cc1cccc(NC(=O)CSc2nnc(Cc3ccccc3)o2)c1 | -6.14% (inactive) | –
45 | Cc1nc(SC(C)C(=O)Nc2cccc(C#N)c2)n(CC(C)C)c1C (configuration not stated) | 1.37% (inactive) | –
46 | Cc1ccccc1-c1cc(=O)c2cc(NC(=O)c3ccccc3F)ccc2o1 | 12.3% (inactive) | –

Row | Compound | activity change, negative = inhibition | Potency
47 | O=C(NCC1CCOCC1)C1COc2ccccc2O1 (configuration not stated) | 38% (inactive) | –
48 | COC(=O)CN1C(=O)C(O)=C(C(C)=O)C1c1ccc([N+](=O)[O-])cc1 (configuration not stated) | -12.7% (inactive) | –
49 | COc1cc(CN2C[C@@H](CO)[C@H](c3nc(C)no3)C2)ccc1F | 24.8% (inactive) | –
50 | CO[C@H]1C(=O)N(C(C)C)[C@H]1C1CCN(C(=O)Nc2ccc(C)c(C)c2)CC1 | 12.5% (inactive) | –
51 | O=C(Oc1ccccc1Cl)c1ccc(N2CCOCC2)c([N+](=O)[O-])c1 | -10% (inactive) | –
52 | Cc1ccc(S(=O)(=O)N2CCOCC2)cc1NC(=O)c1ccncc1 | 5.28% (inactive) | –
53 | Cc1csc(NC(=S)Nc2cccc(Cl)c2)n1 | – | 8.91 µM (active)
54 | CC(C)C(=O)NC(NC(=S)Nc1ccccc1)C(Cl)(Cl)Cl (configuration not stated) | -14.2% (inactive) | –
55 | COc1c(O)cc2oc(-c3ccc(O)c(O)c3)cc(=O)c2c1O | – | 31.6 µM (active)
56 | COC(=O)c1nc(-c2ccc(F)cc2)no1 | -31.2% (inactive) | –
57 | CCN(CC)C(=O)[C@@H]1CCC[C@@H](NS(C)(=O)=O)CN(C)C(=O)C1 | -7.85% [at 176 µM] (inactive) | –
58 | CCN(CC)CCCCNc1ncc2c(n1)N(C)C(=O)N(c1c(Cl)c(OC)cc(OC)c1Cl)C2 | – | 34.3 µM (active)
59 | COc1ccc(S(=O)(=O)N[C@@H]2C=C[C@@H](CC(=O)N3CCc4ccccc4C3)O[C@@H]2CO)cc1 | – | 25.1 µM (active)
60 | Cc1ccccc1NC(=O)C(C#N)=C1CCCCC1 | -8.66% (inactive) | –
61 | COC(=O)c1c(CN2CCC(C(N)=O)CC2)nc2ccccc2c1C | -1.28% (inactive) | –
62 | CCOC(=O)/C(=C/c1ccc(Cl)s1)c1nccn1C | -9.62% (inactive) | –
63 | CC(Oc1cccc(Cl)c1)C(=O)Nc1ccc(S(=O)(=O)Nc2ncccn2)cc1 (configuration not stated) | -28% (inactive) | –
64 | COc1ccc(C(=O)NCc2ccc(C)cc2)cc1S(=O)(=O)N1CCCC1 | 30.3% (inactive) | –
65 | Cc1ccccc1CN1CCCn2nc(C)c(-c3cccnc3N3CCOCC3)c21 | – | 28.2 µM (active)
66 | COc1ccccc1N1CCN(C(=O)CSc2nccn3nc(-c4ccccc4)cc23)CC1 | 9.23% (inactive) | –
67 | COc1ccc(N2CCN(C(=O)CCNC(=O)c3ccc(Br)cc3)CC2)cc1 | -21.7% (inactive) | –
